# Measurements: PubChem BioAssay (NCI)
# Compounds without any hit were thinned out: in the full panel of roughly 83,000, 20% have a hit.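 Note: values are percent growth. 100 is the growth of untreated cells, values between 100 and 0 indicate rising inhibition; between -100 and 0 indicates cell death.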 A number with no mark means an inactive call. Activity calls are given as the source filed them. The calls were made as follows: active = growth percent below 10; inactive = the rest.
# Assays:
# Experiment in all cases: NCI-60 one-dose screen, 48 h (100 = growth as untreated, 0 = no growth, -100 = all killed)
# Details in all cases: 10 µM unless noted
# NCI-H226 lung = test system: NCI-H226 lung
# NCI-H322M lung = test system: NCI-H322M lung
# HOP-62 NSCLC = test system: HOP-62 NSCLC
# NCI-H460 lung = test system: NCI-H460 lung
# HOP-92 NSCLC = test system: HOP-92 NSCLC
# NCI-H522 lung = test system: NCI-H522 lung
# A549/ATCC NSCLC = test system: A549/ATCC NSCLC
# 786-0 renal = test system: 786-0 renal
# COLO 205 colon = test system: COLO 205 colon
# DU-145 prostate = test system: DU-145 prostate
# K-562 leukemia = test system: K-562 leukemia
# MALME-3M melanoma = test system: MALME-3M melanoma
# MDA-MB-231 breast = test system: MDA-MB-231 breast
# RXF 393 renal = test system: RXF 393 renal
# SF-268 CNS = test system: SF-268 CNS
# SF-295 CNS = test system: SF-295 CNS
# SF-539 CNS = test system: SF-539 CNS
# UACC-257 melanoma = test system: UACC-257 melanoma
# M14 melanoma = test system: M14 melanoma
Structure (SMILES),growth (NCI-H226 lung),growth (NCI-H322M lung),growth (HOP-62 NSCLC),growth (NCI-H460 lung),growth (HOP-92 NSCLC),growth (NCI-H522 lung),growth (A549/ATCC NSCLC),growth (786-0 renal),growth (COLO 205 colon),growth (DU-145 prostate),growth (K-562 leukemia),growth (MALME-3M melanoma),growth (MDA-MB-231 breast),growth (RXF 393 renal),growth (SF-268 CNS),growth (SF-295 CNS),growth (SF-539 CNS),growth (UACC-257 melanoma),growth (M14 melanoma)
CC/C=C\C[C@H](O)C/C=C1/C(=O)C=C[C@@H]1C/C=C\CCCC(=O)N(C)C,-51.3% (active),18.3%,-40.2% (active),-26.3% (active),-4.76% (active),-88.2% (active),-35.6% (active),-66.2% (active),-58.6% (active),16.4%,5.58% (active),8.29% (active),18.3%,-65.1% (active),16.6%,-1.42% (active),14.7%,-9.75% (active),5.92% (active)
Nc1c(C(=O)Nc2ccccc2F)sc2nc3c(cc12)CCCC3,63.5%,63.1%,23.7%,12%,11.9%,23%,39.5%,33.2%,13%,26.8%,14.1%,62.9%,45.1%,39.2%,50.4%,21.9%,6.85% (active),61.6%,33.5%
Oc1c(Br)cc(Br)c2ccc(Cn3cc(-c4ccc(C(F)(F)F)cc4)nn3)nc12,85%,103%,98.9%,103%,21.5%,-43.5% (active),103%,96.9%,59.7%,46.2%,6.39% (active),16.7%,96.3%,1.8% (active),85.7%,105%,56.2%,54.9%,48.6%
O=C(O)c1cn(C2CC2)c2cc(N3CCN(Cc4ccc5ccccc5c4O)CC3)c(F)cc2c1=O,9.01% (active),23.4%,-31% (active),6.73% (active),-6.42% (active),24.8%,-23.4% (active),38.3%,33.4%,11.2%,62%,13.9%,48.4%,-23.2% (active),57.1%,44.2%,-4.68% (active),38.5%,48%
O=C(Nc1ccc(Oc2cccc(Cl)c2)c(Cl)c1)c1cnccn1,64.1%,47.9%,41%,15.7%,62%,12.5%,23.9%,44.6%,12.3%,22.7%,13.2%,53.4%,31.7%,-4.58% (active),54.3%,41.2%,-35.2% (active),72.4%,19.8%
COCCOc1cc2ncnc(N3CCN(c4ncc(S(=O)(=O)N5CCCCC5)cn4)CC3)c2cc1OCCOC,97.2%,96.5%,118%,103%,89.5%,84.4%,102%,108%,121%,102%,96.3%,93.8%,106%,110%,93.3%,99.6%,107%,101%,97.8%
Cn1c(=O)cc2c3c(c(NCCCO)ccc31)C(=O)c1ccccc1-2,38.4%,41.4%,43.8%,16.8%,74.8%,22.2%,33.5%,38.6%,27.8%,45.4%,38.1%,27.3%,58.1%,42.6%,42.3%,42.8%,50%,64.2%,55.3%
O=C1/C(=C/c2cn(-c3ccccc3)nc2-c2ccccc2)SC(=S)N1C1CCCCC1,92%,105%,101%,103%,46.9%,91.5%,103%,106%,117%,106%,101%,92.3%,89.8%,106%,102%,104%,99.4%,102%,99.1%
C=CCn1c(C)nc2ccc(Nc3nc(Nc4ccc5nc(C)n(CC=C)c5c4)c4ccccc4n3)cc21,67.4%,-13.4% (active),-61.5% (active),-69.5% (active),43.2%,-90.7% (active),-83.1% (active),-93.8% (active),-92.3% (active),-67.6% (active),-43.5% (active),-78.9% (active),-78.8% (active),-80.7% (active),-32.4% (active),-67.5% (active),-93.8% (active),-87.6% (active),-88.4% (active)
COc1cc(C2c3cc(OC(C)=O)c(OC)cc3CC3C(=O)OCC32)ccc1OC(C)=O (centres undefined),107%,115%,91.8%,109%,53.7%,105%,104%,96.4%,119%,115%,115%,112%,105%,115%,111%,112%,99.4%,103%,106%
Nc1ncnc2c1C(c1ccc(Br)cc1)c1sc3c(F)cccc3c1O2 (centres undefined),81.5%,95.9%,90.1%,92.1%,91.7%,84.2%,99.3%,99.9%,106%,102%,99.1%,127%,79.7%,104%,98.9%,102%,102%,114%,103%
Cc1c(O)cc(-c2cnc(Nc3ccccc3)s2)c(O)c1C,98.6%,96.6%,97.4%,99.3%,-64.4% (active),83.4%,93.1%,107%,107%,105%,87.2%,107%,99.2%,99.5%,105%,98.9%,95%,106%,93.6%
C=CCN=c1sc2c(n1NC(=O)c1cc3ccc1CCc1ccc(cc1)CC3)C(=O)c1ccccc1C2=O,48.5%,67.8%,19.5%,12.7%,21.5%,-20.2% (active),23.3%,-21.8% (active),19.2%,-90.7% (active),-12.3% (active),-88.6% (active),-6.76% (active),-26.3% (active),8.79% (active),69.2%,-98.3% (active),-72.6% (active),-93.9% (active)
CCOC(=O)c1cc2c(n1Cc1cc(OC)c(OC)c(OC)c1)-c1nc(N)sc1CCC2,73.4%,81.7%,44.3%,31.9%,42%,7.85% (active),28%,36.8%,40.3%,79.1%,24.6%,69.5%,51.6%,54.9%,70.5%,26%,62.5%,43.9%,25.6%
COc1ccc(-c2cc(-c3cccnc3)nc3sc4c(=O)[nH]c(-c5ccc(Cl)cc5)nc4c23)cc1OC,79.1%,104%,88.3%,90.9%,75.1%,78.6%,82.8%,89.2%,91.2%,105%,85.7%,115%,76.7%,103%,93.4%,99.5%,96.1%,97.5%,106%
COc1ccc(F)cc1/C=C/C(=O)/C=C(/C=C/c1cc(F)ccc1OC)OB(F)F,97.9%,103%,86.1%,75.2%,56.1%,-20.7% (active),71.7%,19.4%,10.8%,37.9%,7.73% (active),5.69% (active),32.5%,18%,80.2%,93.8%,61.1%,48.8%,9.74% (active)
